Shown are actives, neighbours in structure and some others; about 7.8% of the full set was active somewhere.
VACV mCherry inh = qHTS for Stage-Specific Inhibitors of Vaccinia Orthopoxvirus: mCherry Reporter Primary qHTS. Vaccinia virus mCherry reporter infection, fluorescence. Potency, µM (highest dose often 36.5 µM), for the others: at the top dose activity change, negative = inhibition, most hits filed as inhibitors. 0.63% of 310,000 active; calls by dose curve; tested in A549 cells; also: potency is read from the fitted curve at half-maximal effect; nearly all actives have a fitted effect of over 35% in size
Vaccinia Venus = qHTS for Stage-Specific Inhibitors of Vaccinia Orthopoxvirus: Venus Reporter Primary qHTS; 0.46% of 330,000 active; Potency, µM (doses to about 36.5 µM), without a hit: at the highest dose activity change, negative = inhibition, hits mostly inhibitors; Vaccinia virus Venus reporter expression, fluorescence; calls by dose curve; tested in A549 cells; also: potency is read from the fitted curve at half-maximal effect; nearly all actives have a fitted effect of over 30% in size
Lassa entry inh = qHTS for Inhibitors of binding or entry into cells for Lassa Virus | Lassa virus pseudotype entry inhibition, cell reporter | Potency, µM (highest dose often 37.9 µM), for inactives: at the highest dose activity change, negative = inhibition, actives largely listed as inhibitors | 1.2% of 300,000 active | AID 540256, 2011; calls by dose curve; tested in HEK293 cells; also: potency is read from the fitted curve at half-maximal effect; nearly all actives have a fitted effect of over 50% in size
HCMV inh = qHTS Assay for inhibitors of the human cytomegalovirus (HCMV). HFF cells, HCMV-luciferase reporter, 72 h; stronger effect = lower value. activity change, negative = inhibition, % at 57.5 µM. 4.5% of 410,000 active. AID 1259415, 2018; in the data active = activity change below about -60%; inconclusive = no clear call, values can overlap the other calls; inactive = above about -39%
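After 16 h attachment at 37C, HFF cells received test compound and HCMV-luciferase (1 PFU/cell); reporter luminescence read 72 h later, data normalized against buffer-only and known inhibitor Salinomycin.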
Marburg entry inh = qHTS for inhibitors of binding or entry into cells for Marburg Virus; Potency, µM (titrated, usually from 37.8 µM), without a hit: at the top dose activity change, negative = inhibition, actives largely listed as inhibitors; 1.8% of 300,000 active; AID 540276, 2011; Marburg virus pseudotyped entry inhibition, cell reporter; calls by dose curve; tested in HEK293 cells; also: potency is read from the fitted curve at half-maximal effect
HCV inh = qHTS Assay for Inhibitors of Hepatitis C Virus (HCV). 3.4% of 340,000 active. Huh7.5.1 HCVcc-Cre infection, luciferase reporter, 44 h. Potency, µM (titrated, usually from 41.8 µM), inactives show top-dose activity change, negative = inhibition, hits mostly inhibitors; active = well fitted inhibition curve with a large enough effect; inconclusive = small, poorly fitted or top-dose-only effect, or another doubt; inactive = no such curve, though single readings can be large or run the other way; also: potency is read from the fitted curve at half-maximal effect
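After 44 h co-culture of compound, cells and HCVcc-Cre (~0.5 moi), substrate is added for 15 min at room temperature and luciferase measured over 15 sec. Cells were seeded at 1,000/well and pre-cultured 4 h.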
Active calls of the source: *; i = inactive; ? = inconclusive; / = no result given; + = active, no number; [ ] = another dose, or the depositor's remark. % is scaled to controls: 0 for no effect and ±100 for the full control effect.

SMILES	VACV mCherry inh	Vaccinia Venus	Lassa entry inh	HCMV inh	Marburg entry inh	HCV inh
CC(CCl)OC(C)CCl (centres undefined)	-20%	-17%	/	-74*	/	19%
COc1ccccc1NC(=O)Cc1nn(C)c(=O)c2ccccc12	/	/	0%	/	?	?
COc1ccc(C(=O)Nc2ccc3nc4c(c(Nc5ccccc5OC)c3c2)CCCC4)c(OC)c1	i	-17%	-4%[46.1 µM]	-9	2.5µM*	/
CCN(CC)CCNC(=O)c1cc2c(=O)[nH]c3ccc(C)cc3c2s1	-20%	-18%	17%[46.1 µM]	3	8%[46.1 µM]	/
CC(C)CCNC(=O)c1cc(C(=O)c2cc(Br)ccc2O)cn(CCC(C)C)c1=O	i	16%	2%	-73*	-19%[46.1 µM]	?
CCCOc1ccc(-c2nnc(-c3ccco3)o2)cc1	/	/	8.2µM*	12	?	7%
CN(C)c1ccc(/C=N/NC(=O)c2cc(-c3ccc4c(c3)OCO4)n[nH]2)cc1	-1%	-24%	?	-38	-2%	?
COc1ccc(OC)c2sc(N(Cc3cccnc3)C(=O)c3ccco3)nc12	-19%	-8%	13%[46.1 µM]	+	/	/
O=C(COC(=O)c1ccc(O)cc1)Nc1ccc(S(=O)(=O)N2CCOCC2)cc1	/	/	/	9	/	-1%
Cc1c(Cl)cccc1NC(=O)N1CCC(CN2CCCC2)CC1	-11%	-9%	20%[46.1 µM]	-23	/	/
CCC(C)n1c(SCc2ccc([N+](=O)[O-])cc2)nc2ccsc2c1=O (centres undefined)	-23%	-10%	?	-23	13µM*	10µM*
COc1cc(C(=O)NCc2cccnc2)ccc1OCC(=O)Nc1cccc(C(F)(F)F)c1	-24%	-26%	?	-73*	?	?
C[C@H]1CCC/C=C/[C@@H]2C[C@H](O)C[C@H]2[C@H](O)[C@H](S(=O)c2ccc(O)cc2)CC(=O)O1 (some centres undefined)	?	?	1.3µM*	-99*	?	0.56µM*
C/C(=N\NC(=S)NC1CCCCC1)c1c(F)cccc1F	-3%	-15%	?	-79*	?	?
CC(=O)c1cccc(NC(=O)CN2C(=O)CCc3cc(S(=O)(=O)N4CCCCC4)ccc32)c1	-5%	-1%	16%[46.1 µM]	-3	/	/
Cc1nc(-c2ccc(S(=O)(=O)N3CCN(c4ccccc4F)CC3)cc2)co1	1%	0%	0%[46.1 µM]	-22	/	/
COc1ccc2c(c1)c(C)cc[n+]2Cc1ccccc1	/	/	/	-85*	/	-17%
O=C(Nc1sc2c(c1C(=O)O)CCCCC2)c1ccccc1	i	-24%	?	11	7.1µM*	?
COCCOC1CCN(C(=O)c2cc(COc3ccc(-n4cncn4)cc3)on2)CC1	-13%	-1%	-17%	25	2%	0%
Cc1nc2ccccc2n1CCOc1ccccc1	-2%	-10%	20%	?	?	?
O=C(Nc1cc(C(F)(F)F)ccc1N1CCCCC1)c1ccco1	/	-29%	2%	?	?	?
O=C(O)c1ccccc1C(=O)Nc1ccc(Oc2cccc3ccccc23)cc1	?	-7%	?	-64*	?	-1%
Cc1cc(C)cc(NC(=S)Nc2cccc3cnccc23)c1	?	-21%	12%[46.1 µM]	-24	-29%[46.1 µM]	-30%
CCOC(=O)C(C)NC(=O)c1c(C)oc2ncn(CC(C)C)c(=O)c12 (centres undefined)	-13%	-4%	23%[46.1 µM]	5	/	/
O=C(NCc1ccc(F)cc1)C(=O)NCC(c1ccc2c(c1)OCO2)N1CCOCC1 (centres undefined)	-7%	-9%	5%[46.1 µM]	72	/	/
SMILES	VACV mCherry inh	Vaccinia Venus	Lassa entry inh	HCMV inh	Marburg entry inh	HCV inh
Cc1cc2nnc(SCc3ccc(F)cc3)n2c2ccccc12	-4%	-4%	-28%[46.1 µM]	-4	1%[46.1 µM]	/
CCOc1ccc(NC(=O)C2CCN(S(=O)(=O)c3ccc4c(c3)CC(C)N4C(C)=O)CC2)cc1 (centres undefined)	-15%	-8%	-25%[46.1 µM]	?	-15%[46.1 µM]	?
Cc1cc(F)ccc1NC(=O)C(C(C)C)N1Cc2ccccc2C1=O (centres undefined)	-13%	-2%	13%[46.1 µM]	6	/	/
Cc1ccc(C2NC(=S)NC3=C2C(=O)CCC3)cc1 (centres undefined)	i	-11%	-11%	100	18%[46.1 µM]	13%
CCOC(=O)c1ccc(CC2S/C(=C(\C#N)C(C)=O)NC2=O)cc1 (centres undefined)	22%	109%	?	119	?	18%
CCOC(=O)N1CCN(C(=O)C2CCCN(S(=O)(=O)c3ccc(C)cc3)C2)CC1 (centres undefined)	/	/	-28%	-61*	-6%	-27%
COC(=O)c1cc2c(ccn2-c2ccc(F)cc2)n1C(C)C	/	/	0%	-1	11%	-30%
Cc1ccc(C(=O)CN2C(=O)c3ccccc3S2(=O)=O)cc1	0%	-8%	?	-88*	?	25%
O=C(N/N=C/c1c[nH]c2ccccc12)c1[nH]c2ccc(Br)cc2c1-c1ccccc1	/	/	?	-86*	?	-26%
CN(C)S(=O)(=O)c1ccc(C(=O)NCc2ccco2)cc1	-4%	-10%	-5%[46.1 µM]	-4	-2%[46.1 µM]	3%
O=C(O)c1ccc(N/N=C/c2ccc3c(c2)OCO3)cc1	-17%	-12%	?	-73*	?	-3%
COc1ccc(/C=N/n2c(SC)nnc2-c2ccccc2)c(OC)c1OC	/	?	3.5µM*	?	5µM*	?
COc1cc2nc(N3CCN(C)CC3)nc(NC3CCN(C)CC3)c2cc1OC	-15%	-30%	/	/	/	/
Oc1ccc(/C=C/c2cc(O)cc(O)c2)cc1	?	-8%	7.3µM*	64	3.2µM*	-7%[8.37 µM]
CC(C)Oc1ccc(CNC(=O)c2ccc3c(c2)N(C)C(=O)C2CCCCN32)cc1 (centres undefined)	-21%	-4%	3%[46.1 µM]	23	/	/
O=C(CCCCCNC(=O)N1CCn2c1nc1ccccc12)N[C@@H](C(=O)O)c1ccccc1	1%	0%	/	-4	/	-3%
Cc1ccc(C(=O)N2CCN(C34CC5CC(CC(C5)C3)C4)CC2)o1	/	/	/	-82*	/	4%
Cc1ccc(-n2nnnc2-c2cnc3ccc(Cl)cc3c2-c2ccccc2)cc1	/	/	?	?	?	10µM*
COc1ccc(NS(=O)(=O)c2cc(NC(=O)c3ccco3)ccc2N2CCCC2)cc1	-17%	-7%	?	-12	?	10µM*
CC1CCCN(C(=O)c2cc3c(Cl)nc4ccccc4c3s2)C1 (centres undefined)	-11%	2%	-1%[46.1 µM]	-4	23%[46.1 µM]	/
Cc1noc(C)c1S(=O)(=O)N(C)C[C@H]1Oc2ccc(NS(=O)(=O)c3cn(C)cn3)cc2C(=O)N([C@H](C)CO)C[C@@H]1C	i	-10%	/	-5	/	3.5µM*
CCCCNC(=O)c1cc2c(-c3ccc(Cl)cc3)nn(C)c2s1	i	-7%	/	97	/	-17%
CC(=O)Oc1ccc(N(C(C)=O)S(=O)(=O)c2ccc3ccccc3c2)cc1	/	/	/	-71*	/	?
O=C(Nc1ccn2ccnc2n1)c1ccccc1OC(F)(F)F	/	/	/	-30	/	/

Bioassay records deposited in PubChem BioAssay by National Center for Advancing Translational Sciences (NCATS).
